# PubChem BioAssay (NCATS)
# “And” between values parts separate entries of the source, which are not always exact repeats. Identical values can stand only once. Records with an inconclusive call do not appear. Unmarked numbers belong to inactive results. The source made the active and inactive calls. The call rests on the fitted dose curve; in most records, active means well fitted curve in the direction sought with a large enough effect; inconclusive means small, poorly fitted or top-dose-only effect, or another doubt; inactive means no such curve, though single readings can be large or run the other way.
# Experiment: qHTS Assay for Identifying Gametocytocidal Compounds (AID 743244);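 on max response: actives lower the fluorescent signal which means gametocytes are killed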
# Details: P. falciparum 3D7 stage III-V gametocytes, alamarBlue, 72 h; max response: hits give low values
# Summary of the method: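 Late gametocytes (III–V), P. falciparum 3D7; 72 h drug, then 24 h alamarBlue; resazurin reduction read by fluorescence.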
# On the % scale 0 is the no-effect control and ±100 the full control effect; potency means the concentration at half of the fitted maximal effect.
Structure (SMILES),max response,Potency
Cc1ccc(-c2ncc(Cl)cc2-c2ccc(S(C)(=O)=O)cc2)cn1,12.8%,
COc1cc(C(=O)NCc2ccc(OCCN(C)C)cc2)cc(OC)c1OC,1.8%,
CCCCN1C[C@H](O)[C@@H](O)[C@H](O)[C@H]1CO,2.05%,
COc1ccc(/C=N/NC(=O)c2ccncc2)cc1OC,-3.84%,
CCOCCn1c(N2CCCN(C)CC2)nc2ccccc21,-5.27%,
Nc1ccc(S(=O)(=O)NCc2ccccc2)cc1,-10.6%,
O=C(NC1CCN(CCc2c[nH]c3ccccc23)CC1)c1ccccc1,-6.9%,
CCc1nn(CCCN2CCN(c3cccc(Cl)c3)CC2)c(=O)n1CCOc1ccccc1,-8.53% and -14%,
CCCCC(CC)COC(=O)/C=C/c1ccc(OC)cc1 (stereo not given),11.8%,
CCN(CC)CCOC(=O)C1(c2ccccc2)CCCC1,-2.23%,
Cn1c(=O)c2[nH]c(Br)nc2n(C)c1=O,-3.24%,
O[C@@H](c1cc(C(F)(F)F)nc2c(C(F)(F)F)cccc12)[C@H]1CCCCN1,,1.05 µM (active)
CC(=O)Nc1ccc(OC(=O)c2ccccc2OC(C)=O)cc1,12.6%,
Cc1cc(C)cc(OCC2CNC(=O)O2)c1 (stereo not given),-6.82%,
CCO[C@@H]1O[C@H](C(COCc2ccccc2)OCc2ccccc2)[C@H](OCc2ccccc2)[C@H]1O (stereo not given in full),-9.56%,
C[C@@H](O)[C@H]1C(=O)N2C(C(=O)O)=C(S[C@@H]3CN[C@H](CNS(N)(=O)=O)C3)[C@H](C)[C@H]12,13.8%,
Cc1cccc(C)c1NC(=O)CN1CCCCCC1,3.55%,
CCC(C(=O)OCCOCCN(CC)CC)c1ccccc1 (stereo not given),6.25%,
Nc1nc(Cl)nc2c1ncn2[C@@H]1O[C@H](CO)[C@@H](O)[C@@H]1F,14.9%,
C[C@]12CCC(=O)C=C1C=C[C@@H]1[C@@H]2CC[C@@]2(C)[C@H]1CC[C@@]21CCC(=O)O1,1.8%,

Structure (SMILES),max response,Potency
CN1CCN(c2c(F)cc3c(=O)c(C(=O)O)cn4c3c2SCC4)CC1,9.27%,
CN1CCN(C2=Nc3cc(F)ccc3Cc3ccccc32)CC1,29%,
CCCCCCCCNC(C)C(O)c1ccc(SC(C)C)cc1 (stereo not given),,2.51 µM (active)
CCN1CCN(C(=O)N[C@@H](C(=O)N[C@@H]2C(=O)N3C(C(=O)O)=C(CSc4nnnn4C)CS[C@H]23)c2ccc(O)cc2)C(=O)C1=O,14.5%,
O=C1[C@H](CC[C@H](O)c2ccc(F)cc2)[C@@H](c2ccc(O)cc2)N1c1ccc(F)cc1,4.75%,
NS(=O)(=O)c1cc2c(cc1Cl)NC(CC1CCCC1)NS2(=O)=O (stereo not given),17.3%,
C[N+]1(CC2COC(c3ccccc3)(C3CCCCC3)O2)CCCCC1 (stereo not given),,11.2 µM (active)
O=c1[nH]c(=O)n([C@H]2C[C@H](O)[C@@H](CO)O2)cc1F,4.58%,
CC(=O)OCC(=O)[C@H]1CC[C@H]2[C@@H]3CCC4=CC(=O)CC[C@]4(C)[C@H]3CC[C@]12C,-7.41%,
CN1CCc2cccc3c2[C@H]1Cc1ccc(O)c(O)c1-3,,3.98 µM (active)
CCOc1cc(OCC)c(C(=O)CCC(=O)O)cc1OCC,11%,
CN1CCC(OC(c2ccccc2)c2ccccc2)CC1,-7.17%,
O=C(CCCN1CC=C(n2c(=O)[nH]c3ccccc32)CC1)c1ccc(F)cc1,7.51%,
COP(=O)(OC)OC(c1ccc(Cl)cc1)P(=O)(OC)OC (stereo not given),0.577%,
CCN[C@@H]1C[C@H](N)[C@@H](OC2OC(CN)=CCC2N)[C@H](O)[C@H]1O[C@H]1OC[C@](C)(O)[C@H](NC)[C@H]1O (stereo not given in full),13.5%,
NCc1ccccc1Sc1ccccc1CO,-6.07%,
CC(=O)Nc1ccc(S(=O)(=O)Nc2ccc([N+](=O)[O-])cc2)cc1,3.59%,
CC[C@H](c1ccc(O)cc1)[C@@H](CC)c1ccc(O)cc1,11.9%,
CN(C)CCN1C(=O)c2ccccc2N(C)c2ccccc21,-0.0527%,
COc1ccc(-c2cc(C(F)F)nn2-c2ccc(S(N)(=O)=O)cc2)cc1F,25.1%,
